Source: PubChem BioAssay (Tox21)
Inconclusive results are not listed. Active and inactive are the calls of the source. Calls follow the shape of the full dose curve.

assay: qHTS assay for small molecule agonists of the p53 signaling pathway - cell viability (AID 651633); conditions: p53RE-bla HCT-116 viability, ATP luminescence, 16 h; series mostly up to 83.3 µM; activity change, negative = cytotoxicity: at the top concentration; also: nearly all actives have a fitted effect of over 30% in size;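 as to activity change, negative = cytotoxicity: p53RE-bla HCT reporter cells with a stable beta-lactamase p53 reporter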
From the text: National Center for Advancing Translational Sciences [NCATS]
NIH Chemical Genomics Center [NCGC]
U.S. Environmental Protection Agency [EPA]
National Institutes of Environmental Health Sciences [NIEHS]
National Toxicology Program [NTP]
U.S. Food and Drug Administration [FDA]
p53, a tumor suppressor protein, is activated following cellular insult, including DNA damage and other cellular stresses. The activation of p53 regulates cell fate by inducing DNA repair, cell cycle arrest, apoptosis, or cellular senescence. The activation of p53, therefore, is a good indicator of DNA damage and other cellular stresses. […] The activation of the reporter gene under culture conditions can be detected by fluorescence intensity. This cell line was used to screen the Tox21 compound library in a 1536-well plate format and to identify agonists that activate the p53 signaling pathway.
Tox21 Assay Protocol Summary:
The p53RE-bla cells were dispensed at 4,000 cells/5 ul/well in 1536-well black wall/clear bottom plates using a Multidrop dispenser. After the assay plates were incubated at a 37 C/5% CO2 incubator for 5 hours, 23 nL of compounds dissolved in DMSO, positive controls or DMSO only was transferred to the assay plate by a pin tool. The plates were incubated at 37 C for 16 hours. After 1 uL of LiveBLAzerTM B/G FRET substrate was added using a Flying Reagent Dispenser, the plates were incubated at room temperature for 2 hours, and fluorescence intensity was measured by an Envision plate reader.
For cell viability readout that measures cytotoxicity, 4 ul/well of CellTiter-Glo reagent was added into the assay plates using a Flying Reagent Dispenser. After 30 min incubation at room temperature, the luminescence intensity in the plates was measured using a ViewLux plate reader.
% is scaled to controls: 0 for no effect and ±100 for the full control effect; potency is read from the fitted curve at half-maximal effect.

Question: With `COC(=O)CC#N` as the compound, how does the “activity change, negative = cytotoxicity” value read?
Answer: -12.8% [at 95.3 µM] (inactive)

Question: For `CCCCCCOc1ccc(O)cc1`, which “activity change, negative = cytotoxicity” value is on record?
Answer: -14% (inactive)

Question: For `CC(COC(=O)c1ccccc1)OC(=O)c1ccccc1` (stereo not given), which “activity change, negative = cytotoxicity” value is on record?
Answer: -9.02% (inactive)

Question: With `CNC(=S)NN` as the compound, how does the “activity change, negative = cytotoxicity” value read?
Answer: -15.7% (inactive)

Question: Which “activity change, negative = cytotoxicity” value does the source give for `CC(C)c1ccc(O)c(C(C)C)c1` here?
Answer: -20.8% (inactive)

Question: Which “activity change, negative = cytotoxicity” value does the source give for `CCC(=O)OCCc1ccccc1` here?
Answer: 10.9% (inactive)

Question: Which “activity change, negative = cytotoxicity” value does the source give for `CCc1cccc(C)c1` here?
Answer: 12.7% [at 95.3 µM] (inactive)

Question: Which Potency does the source give for `Oc1ccc(-c2ccccc2)c(Cl)c1` here?
Answer: 61.1 µM (active)

Question: For `C=CC(=C)CCC=C(C)C`, which “activity change, negative = cytotoxicity” value is on record?
Answer: 5.28% (inactive)

Question: For `C/C=C/C(=O)Oc1c(CCCCCC(C)C)cc([N+](=O)[O-])cc1[N+](=O)[O-]`, which Potency is on record?
Answer: 15.4 µM (active)

Question: For `CCCCCCCCCCCCCCNCCO`, which “activity change, negative = cytotoxicity” value is on record?
Answer: 13.8% (inactive)

Question: With `CCCCCCCCCCOCC(O)CN` (stereo not given) as the compound, how does the Potency read?
Answer: 29.8 µM (active)

Question: For `CN1CCN(C2Cc3ccccc3Sc3ccc(Cl)cc32)CC1` (stereo not given), which Potency is on record?
Answer: 29.8 µM (active)

Question: Which Potency does the source give for `O[C@@H](c1cc(C(F)(F)F)nc2c(C(F)(F)F)cccc12)[C@H]1CCCCN1` here?
Answer: 21.1 µM (active)

Question: For `CCN(CC)CCSC(=O)C(c1ccccc1)c1ccccc1`, which Potency is on record?
Answer: inactive

Question: For `C=C1C(C)(C)[C@@]2(Cl)C(Cl)[C@]1(Cl)C(Cl)(Cl)C2(Cl)Cl` (stereo not given in full), which Potency is on record?
Answer: 67.3 µM (active)

Question: For `CCN(CC)CCOc1ccc(C(O)(Cc2ccc(Cl)cc2)c2ccc(C)cc2)cc1` (stereo not given), which Potency is on record?
Answer: 29.8 µM (active)

Question: For `O=C(O)CC(=O)O`, which “activity change, negative = cytotoxicity” value is on record?
Answer: 12.8% (inactive)

Question: With `CNC(=O)c1cc(Oc2ccc(NC(=O)Nc3ccc(Cl)c(C(F)(F)F)c3)cc2)ccn1` as the compound, how does the Potency read?
Answer: 5.96 µM (active)

Question: For `c1ccc(Nc2cccc3ccccc23)cc1`, which “activity change, negative = cytotoxicity” value is on record?
Answer: -23.5% (inactive)

Question: Which “activity change, negative = cytotoxicity” value does the source give for `S=C(SSSSSSC(=S)N1CCCCC1)N1CCCCC1` here?
Answer: -4.99% [at 39.1 µM] (inactive)

Question: For `S=P(N1CC1)(N1CC1)N1CC1`, which Potency is on record?
Answer: inactive

Question: For `O=S(=O)(O)CCCN1CCOCC1`, which “activity change, negative = cytotoxicity” value is on record?
Answer: 13.5% (inactive)

Question: With `CCCCCCCC/C=C\CCCCCCCC(=O)OCCOC(=O)CCCCCCC/C=C\CCCCCCCC` as the compound, how does the “activity change, negative = cytotoxicity” value read?
Answer: 5.8% [at 95.3 µM] (inactive)

Question: With `Cc1occc1SSc1ccoc1C` as the compound, how does the “activity change, negative = cytotoxicity” value read?
Answer: 13.2% (inactive)

Question: Which Potency does the source give for `CCC(C)(C)c1cc(O)c(C(C)(C)CC)cc1O` here?
Answer: 43.3 µM (active)

Question: Which Potency does the source give for `C=C[C@](C)(O)CC[C@@H]1[C@@]2(C)CCCC(C)(C)[C@@H]2CC[C@@]1(C)O` here?
Answer: 61.1 µM (active)

Question: For `Nc1cc(Cl)c([N+](=O)[O-])cc1O`, which “activity change, negative = cytotoxicity” value is on record?
Answer: -8.43% (inactive)

Question: With `CCN(CC)c1ccc(N)cc1` as the compound, how does the “activity change, negative = cytotoxicity” value read?
Answer: -19.2% [at 95.3 µM] (inactive)

Question: With `CCCC(CC)CCCCCCCN` (stereo not given) as the compound, how does the “activity change, negative = cytotoxicity” value read?
Answer: -7.71% [at 95.3 µM] (inactive)

Question: Which Potency does the source give for `CN(C)CCCN1c2ccccc2Sc2ccc(C(F)(F)F)cc21` here?
Answer: 29.8 µM (active)

Question: With `CCOC(=O)[C@@](C)(N)Cc1ccc(O)c(O)c1` as the compound, how does the “activity change, negative = cytotoxicity” value read?
Answer: 13.3% [at 39.1 µM] (inactive)

Question: Which “activity change, negative = cytotoxicity” value does the source give for `O=C1OC(=O)c2cccc3cccc1c23` here?
Answer: 12.2% [at 95.3 µM] (inactive)

Question: For `Cc1cc2c(C(C)C)c(O)c(O)c(C=O)c2c(O)c1-c1c(C)cc2c(C(C)C)c(O)c(O)c(C=O)c2c1O`, which Potency is on record?
Answer: 8.41 µM (active)

Question: Which “activity change, negative = cytotoxicity” value does the source give for `O=C(c1ccccc1)c1cc(Cl)ccc1O` here?
Answer: 9.26% (inactive)

Question: With `O=C(O)c1cccc(Cl)n1` as the compound, how does the “activity change, negative = cytotoxicity” value read?
Answer: 19.9% (inactive)

Question: For `O=Cc1ccc(F)cc1`, which “activity change, negative = cytotoxicity” value is on record?
Answer: -7.89% (inactive)

Question: For `CCO[Si](CCCSSSSCCC[Si](OCC)(OCC)OCC)(OCC)OCC`, which “activity change, negative = cytotoxicity” value is on record?
Answer: -22.3% (inactive)

Question: With `CN(C)c1ccc(N=NS(=O)(=O)O)cc1` as the compound, how does the “activity change, negative = cytotoxicity” value read?
Answer: -15.2% (inactive)

Question: Which Potency does the source give for `O=C1C=CC(=O)N1c1ccccc1` here?
Answer: 48.6 µM (active)
